Screen size: about 340,000 compounds; about 8,500 (2.5%) were called active. The sample holds actives, similar compounds and a random draw of the others, so the mix is not that of the screen. Values without a mark were called inactive.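 The calls were made as follows: active = melting temperature shift of at least 10% of the positive control shift, at one fixed dose; inactive = the rest.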

The subject of this test is Glutamate receptor ionotropic, NMDA 3A (GRIN3A) ligand-binding domain. Nature of the test: binders of NR3A ligand-binding domain, primary screen, biophysical, differential scanning fluorimetry, uHTS (AID 1259313). The conditions noted are these: NR3A LBD differential scanning fluorimetry, at 25 µM, hits give high values, 0% = protein alone, 100% = glycine-bound protein. For orientation: DSF heats the sample and reads unfolding from a dye or from intrinsic fluorescence.
As for `C/C(Cl)=C\Cn1c(Nc2cccc(C)c2)nc2c1c(=O)n(C)c(=O)n2C`, the Tm shift relative to glycine control is 18.4% (active).

`COc1ccc2oc(-c3cccc(NC(=O)CSc4ccc(Cl)cc4)c3)nc2c1`: the Tm shift relative to glycine control is 13.7% (active). On to `COc1ccc(N2CCN(CCNC(=O)Nc3cc(Cl)ccc3Cl)CC2)cc1`, for which the Tm shift relative to glycine control was -1.01%. For the molecule `COc1ccc(CCNC(=O)COC(=O)Cc2ccccc2F)cc1`, the Tm shift relative to glycine control was 1.52%. With `Cc1ccc(C(=O)c2ccc(N3CCN(C)CC3)c([N+](=O)[O-])c2)cc1`, the Tm shift relative to glycine control is -4.39%. As to `CNC(=O)C1CCN(S(=O)(=O)c2c(C)noc2/C=C/c2cccc(C)c2)CC1`, the Tm shift relative to glycine control is 1.97%. Next, `CC1(C)O[C@@H]2CC3C4C[C@H](F)C5=CC(=O)C=CC5(C)C4C(O)CC3(C)[C@]2(C(=O)CO)O1` (stereo partly specified): -0.79%; `Cc1ccc2c(c1)N(CC(=O)N(Cc1ccccn1)Cc1ccco1)C(=O)C(C(C)C)O2` (stereo unspecified): 0.17%.

`COc1ccc(NC(=O)c2oc3ccc(S(=O)(=O)N4CCOCC4)cc3c2C)cc1`: the Tm shift relative to glycine control is 14.9% (active).

As to `O=C(O)c1cccc(S(=O)(=O)N2CC=C(c3ccccc3)CC2)c1`, the Tm shift relative to glycine control was 1.73%. For the molecule `COC(=O)C1=C(Nc2ccc(C)cc2)C=C(C)C(C(=O)OC)C1c1ccc(F)cc1` (stereo unspecified), the Tm shift relative to glycine control is 2.17%. For the molecule `Cc1ccc(-c2nnc(C)c(N3CC(C)OC(C)C3)n2)cc1` (stereo unspecified), the Tm shift relative to glycine control was -2.74%. With `COc1ccc(NC(=O)COC(=O)c2ccc(NS(=O)(=O)/C=C/c3ccccc3)cc2)cc1`, the Tm shift relative to glycine control is 20.6% (active). Regarding `O=C(O)c1ccc(NC(=O)c2cn(-c3ccccc3)nc2-c2ccc(Cl)cc2)cc1`, the Tm shift relative to glycine control was 12% (active).

As to `O=C(CC(NS(=O)(=O)c1ccc(Cl)cc1)c1ccco1)NC1CCCC1` (stereo unspecified), the Tm shift relative to glycine control was -0.32%. For `CCCn1c(C)cc(-c2csc(NC(=O)CCc3nc4ccccc4c(=O)[nH]3)n2)c1C`, the Tm shift relative to glycine control was -0.45%. As for `Cc1ccc(CNC(=O)CCNS(=O)(=O)c2ccc(Br)s2)cc1`, the Tm shift relative to glycine control is 0.52%. Turning to `O=P(O)(CP(=O)(c1ccccc1)c1ccccc1)c1ccccc1O`, the Tm shift relative to glycine control is -4.72%.

Take `Cc1ccc(CNC(=O)CSc2nnc3c(n2)[nH]c2ccc(F)cc23)cc1`: the Tm shift relative to glycine control is 2.6%. Take `COc1ccc(C(=O)C2CCCN(Cc3cccn3-c3ccccn3)C2)c(C)c1` (stereo unspecified): the Tm shift relative to glycine control was 0%. For `Cc1cc(Cl)ccc1OCCCC(=O)NCc1ccncc1`, the Tm shift relative to glycine control is 21.3% (active).

For `CC(C)c1cc(N=O)cc(C(C)C)c1O`, the Tm shift relative to glycine control is 14% (active). Consider `Cc1cccc(NC(=O)C(C)SCc2ccccc2)c1` (stereo unspecified), for which the Tm shift relative to glycine control was 1.98%.

For the molecule `CC(=O)Nc1cccc(-c2csc(Nc3cccc(C)n3)n2)c1`, the Tm shift relative to glycine control was 11.8% (active). Next, `COc1ccc(C)cc1-n1nnnc1SCc1nc2ccccc2c(=O)[nH]1`: 0.31%; `Cc1ccc(NC(=O)c2cccs2)cc1S(=O)(=O)N(C)C`: -5.63%; `CCOc1cc2[nH]c(=S)n(CCN3CCCCC3C)c(=O)c2cc1OCC` (stereo unspecified): 0.59%. In the case of `CCN(CC)c1ccc(C(=O)NNC(=O)CCc2nc3ccccc3c(=O)[nH]2)cc1`, the Tm shift relative to glycine control was -0.56%. Regarding `Cc1cc(C)c(NC(=O)CSc2nc3ccncc3[nH]2)c(C)c1`, the Tm shift relative to glycine control is -0.53%. With `COc1ccc(OC)c(-c2csc(NC(=O)C3=NNC(=O)CC3)n2)c1`, the Tm shift relative to glycine control was -2.68%.

Regarding `Cc1cc(C)cc(NC(=S)NCCc2c[nH]c3ccccc23)c1`, the Tm shift relative to glycine control was 20.2% (active). Consider `Cc1ccc2c(=O)cc(C(=O)NCCc3ccc(S(N)(=O)=O)cc3)oc2c1C`, for which the Tm shift relative to glycine control was 10.6% (active). `c1ccc2cc3c(NCCN4CCOCC4)ccnc3cc2c1`: the Tm shift relative to glycine control was -8.16%. `COc1cc2ccccc2cc1C(=O)Nc1ccccc1C`: the Tm shift relative to glycine control was 3.64%. The result for `COc1ccc(Cl)cc1NC(=O)NC(C)C(C)(C)C` (stereo unspecified) reads -7.8%.

For the molecule `Cc1cc(C)nc(-n2nc(C)cc2NC(=O)c2ccc(F)cc2F)n1`, the Tm shift relative to glycine control is -2.66%. Turning to `CC(C)NC(=O)CCCn1c(=S)[nH]c2cc3c(cc2c1=O)OCO3`, the Tm shift relative to glycine control is -1.68%. `CC(=O)/C(=N\Nc1ccc(Cl)cc1Cl)Sc1cccc2cccnc12`: the Tm shift relative to glycine control is -8.55%. In the case of `CCC(=O)N1CCc2cc(Br)c(S(=O)(=O)NCCN3CCCCC3CC)cc21` (stereo unspecified), the Tm shift relative to glycine control was 12.6% (active). Turning to `Cc1cccc(N=C2NC(=O)/C(=C/c3cn(C)c4ccccc34)S2)c1`, the Tm shift relative to glycine control was 26.7% (active). Take `COc1cccc(CNS(=O)(=O)c2csc(C(N)=O)c2)c1`: the Tm shift relative to glycine control was 2.62%.

`C[n+]1ccc(/C=C/c2c[nH]c3ccccc23)cc1`: the Tm shift relative to glycine control is -3.88%. For `COC(=O)c1ccc(/C=N/OCC(=O)Nc2cc(F)ccc2F)cc1`, the Tm shift relative to glycine control was 1.06%. Consider `O=C(NNC(=O)c1cccc(S(=O)(=O)Nc2ccc(Cl)cc2)c1)c1ccc(=O)[nH]c1`, for which the Tm shift relative to glycine control was 0.33%.

Turning to `S=c1[nH]c2ccccc2c2ccccc12`, the Tm shift relative to glycine control was -5.09%. Take `O=C(CNC(=O)c1ccc(Br)o1)Nc1ccccc1`: the Tm shift relative to glycine control was 2.09%. For `COc1cc2ccccc2cc1C(=O)Nc1ccc(S(=O)(=O)Nc2cc(C)on2)cc1`, the Tm shift relative to glycine control is -5.06%.

As to `N#C/C(=C\c1ccccc1)c1n[nH]c(Cn2cncn2)n1`, the Tm shift relative to glycine control was -0.2%. On to `COc1ccc(CCNS(=O)(=O)c2cc3c(cc2C)NC(=O)CO3)cc1OC`, for which the Tm shift relative to glycine control was 2.97%. For the molecule `CN(CC(=O)Nc1ccccc1F)CC(=O)Nc1ccccc1Br`, the Tm shift relative to glycine control was -1.08%. With `O=C(Nc1cc(C(F)(F)F)ccc1Cl)C(=O)N1CCCCC1`, the Tm shift relative to glycine control is -10.1%. Regarding `N#Cc1c(N)n(CCOC(=O)c2ccc(Cl)cc2)c2nc3ccccc3nc12`, the Tm shift relative to glycine control is 35.9% (active). Consider `CC(C)(C)C1CCC(=NNC(=O)c2cc(-c3ccccc3)n[nH]2)CC1` (stereo unspecified), for which the Tm shift relative to glycine control was -5.15%. Consider `CC/C(=N\O)C(C)(C)/[N+]([O-])=C/c1ccc(Br)cc1`, for which the Tm shift relative to glycine control was 0.62%. Regarding `CC(NC(=O)COC(=O)c1cc(=O)[nH]c2ccccc12)c1ccccc1` (stereo unspecified), the Tm shift relative to glycine control is -1%. In the case of `COc1ccc(Cl)cc1NS(=O)(=O)c1cccc(C(=O)NC2CCC(O)CC2)c1` (stereo unspecified), the Tm shift relative to glycine control is 0.97%. In the case of `COc1ccc(CSc2nnnn2-c2ccc(C(=O)O)cc2)cc1`, the Tm shift relative to glycine control was 3.65%. Regarding `CC(=O)c1cccc(NC(=O)C2CCCN2S(=O)(=O)c2cccc3nsnc23)c1` (stereo unspecified), the Tm shift relative to glycine control was 1.52%.

As to `Cc1ccc(C2(C)NC(=O)N(CC(=O)Nc3ccccc3C(=O)N3CCCCC3)C2=O)cc1` (stereo unspecified), the Tm shift relative to glycine control is -1.86%.

On to `COC(=O)C1=C(C)N(C)C(C)=C(C(=O)OC)C1c1cccc(Br)c1`, for which the Tm shift relative to glycine control was 10.9% (active). With `CCNC(=O)CCc1nc(-c2ccc(C(C)(C)C)cc2)no1`, the Tm shift relative to glycine control was 2.39%. Consider `CC(C)(CNC(=O)CNC(=O)C1CCCCC1)N1CCOCC1`, for which the Tm shift relative to glycine control was -1.27%. With `S=C(NCC1COc2ccccc2O1)Nc1ccc(Br)cc1` (stereo unspecified), the Tm shift relative to glycine control was 14.7% (active).

As for `CN(c1ccc(C(=O)N2CCc3ccccc3C2)cc1)S(C)(=O)=O`, the Tm shift relative to glycine control is -0.88%. With `CCCOc1ccc(C(=O)NCCc2ccccc2)cc1`, the Tm shift relative to glycine control is 25.8% (active). As to `CCCCC1(C(=O)OCC)NC(c2ccc(O)cc2)C2C(=O)N(c3ccccc3)C(=O)C21` (stereo unspecified), the Tm shift relative to glycine control is -1.17%. Regarding `O=C(CSc1ccc(C(F)(F)F)cc1[N+](=O)[O-])NCCOc1ccccc1`, the Tm shift relative to glycine control is -6.06%.

Turning to `COc1ccc(/C=C/C(=O)OCC(=O)Nc2cccc(Oc3ccccc3)c2)c(OC)c1`, the Tm shift relative to glycine control is 1.79%.

On to `COc1ccc(-n2c(SCC(=O)NCc3ccco3)nnc2-c2c[nH]c3ccccc23)cc1`, for which the Tm shift relative to glycine control was -3.71%. `NS(=O)(=O)c1ccc(NC(=S)NC(=O)c2cccc(Br)c2)cc1`: the Tm shift relative to glycine control was -9.81%.

Regarding `COc1ccc(-c2noc(C(C)NS(=O)(=O)c3ccc(NC(C)=O)cc3)n2)cc1` (stereo unspecified), the Tm shift relative to glycine control is -8.89%. Take `S=C(NCc1ccc(Cl)cc1)NC12CC3CC(CC(C3)C1)C2`: the Tm shift relative to glycine control was 15.2% (active). The result for `Cc1noc(C)c1S(=O)(=O)N(CC(=O)Nc1ccc2c(c1)OCCO2)c1ccc(C(C)C)cc1` reads 1.36%. The result for `O=C(CSc1ccc(/C=N/NC(=O)c2cccc(F)c2)o1)Nc1ccccc1` reads 12.4% (active); that for `O=C(CCl)Nc1ccc(Sc2ccc(NC(=O)CCl)cc2)cc1`, -12.3%; that for `CCCCc1ccc(NC(=O)CN2C(=O)NC(Cc3ccccc3)C2=O)cc1` (stereo unspecified), 38.2% (active). As to `COc1cc2ccccc2cc1C(=O)Nc1ccc(NC(=O)c2cccs2)cc1`, the Tm shift relative to glycine control was 28.6% (active). For the molecule `COc1ccc(NS(=O)(=O)c2ccc3oc(SCC(N)=O)nc3c2)cc1`, the Tm shift relative to glycine control is -0.47%. Take `CC(=O)c1sc(N)nc1C`: the Tm shift relative to glycine control was 2.68%. In the case of `CC(C)c1c(C(=O)N/N=C/c2ccccc2C(=O)O)nnn1-c1nonc1N`, the Tm shift relative to glycine control was -7.76%. Take `Cc1ccc(SCc2c(C(=O)N/N=C/c3cccnc3)nnn2-c2nonc2N)cc1`: the Tm shift relative to glycine control is 30.3% (active). For the molecule `C(=N\Nc1ccc2ccccc2n1)/c1ccc2c(c1)OCO2`, the Tm shift relative to glycine control is -7.73%. For `CCOC(=O)NC(=O)CSc1nnc(SCCC(=O)O)s1`, the Tm shift relative to glycine control was -2.83%. Turning to `O=C(CC1C(=O)NCCN1C(=O)c1ccc([N+](=O)[O-])cc1)Nc1cccc(Cl)c1` (stereo unspecified), the Tm shift relative to glycine control is 0.67%.

Regarding `Cc1cc(C)n2nc(C(=O)OC(C)C(=O)c3cc(C)c(C)cc3C)nc2n1` (stereo unspecified), the Tm shift relative to glycine control was 1.24%. For `COCCn1c(=NC(=O)c2ccccc2[N+](=O)[O-])sc2cc(S(C)(=O)=O)ccc21`, the Tm shift relative to glycine control is 3.81%. Consider `O=C(C1CCCN(S(=O)(=O)c2ccccc2)C1)N1CCN(c2ccc(F)cc2)CC1` (stereo unspecified), for which the Tm shift relative to glycine control is -0.26%. `CC[C@]12c3[nH]c4cc(CCC(=O)N(C)C)ccc4c3CCN1C(=O)[C@@H](CC(=O)NCC13CC4CC(CC(C4)C1)C3)C[C@@H]2C(=O)N1CCN(C(=O)C2CC2)CC1`: the Tm shift relative to glycine control was -2.56%.

For the molecule `Cc1sc(NC(=O)C2=COCCO2)c(C#N)c1C`, the Tm shift relative to glycine control is -1.88%.

On to `Cc1ccc(S(=O)(=O)c2ccc(Cl)cc2)cc1S(=O)(=O)NC(C(=O)O)C(C)C` (stereo unspecified), for which the Tm shift relative to glycine control was -2.2%. For the molecule `O=C(NCCOc1ccccc1Cl)C(=O)Nc1ccccc1`, the Tm shift relative to glycine control was -4.63%.
